Reference: PubChem BioAssay AID504882 (Broad Institute, 2011)
Out of some 1,200 compounds screened, about 290 (24%) were called active. Another 9% or so got no clear call; they are omitted. A selection follows. Potency and affinity values are given separately. Unmarked numbers belong to inactive results. No rule for the calls is given here.

Experiment: cytotoxicity in EBV lymphoblastoid cells, dose response, cytotoxicity control, cell-based, plate reader, cherry-picks, set 2 (AID 504882);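 also: 0% = neutral control wells and -100% = positive control wells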
Conditions: EBV lymphoblastoid cells (LCL) viability; series mostly up to 19.5 µM; activity change, negative = cytotoxicity: at the top concentration

| SMILES | activity change, negative = cytotoxicity |
| --- | --- |
| CC(C)(C)C(=O)Nc1nnc(SCC(=O)Nc2ccc3c(c2)OCO3)s1 | 13.9% |
| O=C(NCCc1ccccc1)c1ccccc1Cl | 8.88% |
| CCc1nnc(NC(=O)c2ccc(S(=O)(=O)N3CCOCC3)cc2)s1 | 10.7% |
| CC(C)N1CCN(c2ccc(OC[C@H]3CO[C@](Cn4cncn4)(c4ccc(Cl)cc4Cl)O3)cc2)CC1 | -3.03% |
| Cc1ccnc(N/C=C(/NC(=O)c2ccccc2)C(=O)N/N=C\c2ccc(F)cc2)n1 | 9.12% |
| CCOc1cc(Br)cc(/C=N/NC(=O)c2cccnc2)c1O | -28.9% |
| Cc1ccccc1CC(=O)NCc1cccnc1 | 16.8% |
| COc1cccc(/C=N\NC(=O)c2ccc(C)nc2)c1 | 19.6% |
| CC(NC(=O)CNC(=O)OCc1ccccc1)C(=O)N1CC(O)CC1C(=O)OCc1ccccc1 (stereo not given) | 12.6% |
| O=C(CN1C(=O)C2C3C=CC(C3)C2C1=O)NCCC1=CCCCC1 (stereo not given) | 6.89% |
| COCCn1c(C)cc(C(=O)CSc2nnc3ccccn23)c1C | 11.9% |
| Cc1cc(C(=O)COC(=O)c2cccc(NS(C)(=O)=O)c2)c(C)n1CC1CCCO1 (stereo not given) | 17% |
| CSCCC(NC(=O)c1ccco1)C(=O)OCC(=O)Nc1ncc(Cl)c(C)c1Cl (stereo not given) | 26.8% |
| CNC(=O)C1=NCCCc2cc(OC)c(OC)cc21 | 24.7% |
| Nc1ccc(CCNc2ncnc3c2ncn3[C@@H]2O[C@H](CO)[C@@H](O)[C@H]2O)cc1 | 7.71% |
| NC(=O)c1ncn([C@@H]2O[C@H](CO)[C@@H](O)[C@H]2O)n1 | 14.5% |
| Nc1ccn(C2CCCO2)c(=O)n1 (stereo not given) | 14.8% |
| CC1(C)CC(=O)C(CC2=C(O)CC(C)(C)CC2=O)=C(O)C1 | 9.73% |
| CCc1cc(Cl)c(OC)c(C(=O)NC[C@@H]2CCCN2CC)c1O | 2.69% |
| COc1ccc(NC(=O)CCS(=O)(=O)c2ccc3c(c2)CCN3C(C)=O)cc1 | 8.11% |
| C=CCn1c(SCc2ccc3nonc3c2)nnc1-c1cccs1 | 18.4% |
| COc1c(S(=O)(=O)N2CCN(c3ccc(F)cc3)CC2)ccc(Cl)c1Cl | 44.2% |
| O=C(CCCN1C(=O)/C(=C/c2ccccc2Cl)SC1=S)NNC(=O)c1ccccc1Cl | 6.92% |
| CN1C(=O)C(CC(=O)NC2CCCCC2)SC1=Nc1ccccc1 (stereo not given) | 20.7% |
| CCOc1ccc(-c2nc(CSCC(=O)NCc3ccco3)c(C)o2)cc1 | 0.208% |
| COc1ccc(/C=C\C(=O)NCc2ccc3c(c2)cc(C)n3C)cc1OC | 7.82% |
| COc1ccc(-c2csc3ncnc(NCCO)c23)cc1 | 12.6% |
| CCOC(=O)Cc1csc(N/N=C\c2ccc(N(C)C)cc2)n1 | 3.66% |

| SMILES | activity change, negative = cytotoxicity |
| --- | --- |
| CCCSc1nc2cc(S(=O)(=O)N3CCOCC3)ccc2n1CC | -0.597% |
| CCc1c(C)nc2cc(-c3ccc(OC)c(OC)c3)nn2c1NCC1CC1 | -40.8% |
| CCN(CC(=O)NCc1ccc(F)cc1)CC(=O)Nc1cc(S(=O)(=O)N(C)C)ccc1C | 15% |
| COc1cc(NCCCCCCN)c2ncccc2c1OC | 25.1% |
| CN(C)/C=C/C(=O)c1ccc2noc(-c3ccccc3)c2c1 | 15% |
| CCc1ccc(C(=O)COC(=O)c2cccc(N3C(=O)c4c(C)nc5ccccc5c4C3=O)c2)cc1 | 41.6% |
| O=C(Cn1nc(C(F)(F)F)c2c1CCC2)NC1CCCCC1 | 13.4% |
| OCc1cc(C(O)CNCCCCCCOCCCCc2ccccc2)ccc1O (stereo not given) | 18.7% |
| Cc1cccc(NC(=O)c2cnc3ccccn3c2=O)c1 | 4.87% |
| Cc1cccc(-n2ncc3c(N4CCOCC4)ncnc32)c1 | -6.17% |
| CCOCCCn1c(=S)[nH]c2ncccc2c1=O | 2.14% |
| Cc1ccn2c(c1)nc(=S)n2C(=O)c1ccccc1 | -0.036% |
| CCC(C)N1C(=O)CCC1C(=O)N1CCN(c2ccc(F)cc2)CC1 (stereo not given) | 10.4% |
| CNC(=O)c1[nH]cnc1C(=O)N[C@@H](CCCCNC(=O)OC(C)(C)C)C(=O)OC(C)(C)C | 10.2% |
| CN(C)c1ccnc2sc(C(N)=O)c(N)c12 | 1.46% |
| O=C(Nc1ccc(F)c(F)c1)C1CCCCC1 | 0.732% |
| O=C(C[n+]1ccccc1)N/N=C/c1ccc(O)cc1 | 30.2% |
| Cc1cc(OCC(=O)Nc2cnn(CCCC(=O)O)c2)ccc1Cl | 21.1% |
| COC(=O)c1cccc2c1-c1ccccc1/C2=N/O | 5.57% |
| COc1ccc(S(=O)(=O)N2CCN(CC(=O)Nc3cc(OC)cc(OC)c3)CC2)cc1 | 13% |
| Cc1cccc(S(=O)(=O)N2CCCc3ccccc32)c1 | 0.222% |
| COc1ccc(S(=O)(=O)NNC(=O)C2Cc3c(ccc4ccccc34)O2)cc1 (stereo not given) | 2.34% |
| Cc1ccc(N2CCCCn3c2nc2c3c(=O)n(CC(=O)O)c(=O)n2C)cc1 | 13.5% |
| Cc1ccc(N(Cc2cc3ccccc3[nH]c2=O)C(=O)c2ccco2)c(C)c1 | 13.3% |
| COc1ccc(S(=O)(=O)N2CCC(C(=O)NC3CC3)CC2)cc1OC | 11.8% |
| COc1ccc(-c2cnc(NCc3cc4c(cc3[N+](=O)[O-])OCO4)n2C)cc1 | 7.9% |
| CNC1(C)[C@H]2CC[C@H](C2)C1(C)C (stereo not given in full) | 15.2% |
